FBA Mtb inh: inhibits M. tuberculosis FBA enzyme; P9WQA3; purified M. tuberculosis FBA, fluorescence read-out; inhibition, % at 1 µM; hit rate 2.3% among 360,000; AID 588726; in the data active = inhibition above about 27%
GDH-TPI counter-1: GDH-TPI coupled enzyme inhibition counter-screen | GDH-TPI coupled enzyme counterscreen, NADH absorbance | inhibition, % at 4.8 µM | hit rate 1.2% among 360,000; in the data active = inhibition above about 30%
Rv3671c protease: Rv3671c (M. tuberculosis) protease inhibition. inhibition, % at 5.96 µM. AID 2606. hit rate 0.048% among 320,000. P9WHR9; in the data active = inhibition above about 38%;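 note: extracellular domain of Rv3671c used as enzyme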
Mtb betalactam: beta-lactam sensitization of Mtb H37Rv; M. tuberculosis H37Rv growth with meropenem, percent inhibition; inhibition, % at 25 µM; hit rate 0.27% among 330,000; AID 434955;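 note: growth measured after seven days incubation then overnight dye step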
RecA intein inh: inhibitors of M. tuberculosis RecA intein splicing; inhibition, % (concentration not given with the values); cell-free RecA intein splicing, fluorescence; hit rate 0.75% among 290,000; AID 2221; P9WHJ3; in the data active = inhibition above about 30%
Target sequence (P9WHJ3 whole entry, looked up): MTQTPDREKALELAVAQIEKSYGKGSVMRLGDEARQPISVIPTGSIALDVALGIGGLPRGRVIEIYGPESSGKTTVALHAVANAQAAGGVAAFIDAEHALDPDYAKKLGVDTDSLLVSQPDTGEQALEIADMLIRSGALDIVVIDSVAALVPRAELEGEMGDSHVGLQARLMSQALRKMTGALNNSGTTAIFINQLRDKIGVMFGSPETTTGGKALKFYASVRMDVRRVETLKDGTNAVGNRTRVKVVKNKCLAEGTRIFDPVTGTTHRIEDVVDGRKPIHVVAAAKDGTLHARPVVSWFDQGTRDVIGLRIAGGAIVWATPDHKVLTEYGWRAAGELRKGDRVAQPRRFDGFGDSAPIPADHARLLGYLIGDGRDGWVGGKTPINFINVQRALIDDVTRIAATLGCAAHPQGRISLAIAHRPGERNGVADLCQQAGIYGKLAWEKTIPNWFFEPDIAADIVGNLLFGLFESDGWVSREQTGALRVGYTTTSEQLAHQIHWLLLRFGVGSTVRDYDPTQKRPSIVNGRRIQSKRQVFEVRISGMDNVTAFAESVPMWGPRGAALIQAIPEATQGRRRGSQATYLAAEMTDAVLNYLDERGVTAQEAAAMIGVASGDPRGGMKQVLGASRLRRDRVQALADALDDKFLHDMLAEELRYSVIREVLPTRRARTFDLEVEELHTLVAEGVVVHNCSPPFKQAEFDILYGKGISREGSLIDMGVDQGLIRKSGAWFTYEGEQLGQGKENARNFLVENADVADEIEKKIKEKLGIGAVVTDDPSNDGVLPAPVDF
Mtb UGM inh: inhibitors of M. tuberculosis UDP-galactopyranose mutase; inhibition, % at 10 µM; purified UGM, fluorescence polarization probe displacement; hit rate 0.06% among 320,000; P9WIQ1; in the data active = inhibition above about 10%, passing the limit was not always enough
Mtb FBA inh conf: confirmation of M. tuberculosis fructose-bisphosphate aldolase inhibitors. shares compounds with FBA Mtb inh. purified M. tuberculosis FBA, fluorescence read-out. inhibition, % at 1 µM. hit rate 78% among 5,600; in the data active = inhibition above about 27%
GDH-TPI counter-2: inhibits GDH-TPI coupling enzymes, flagging Mtb FBA hits; shares compounds with FBA Mtb inh; GDH-TPI coupled enzyme counterscreen, fluorescence; inhibition, % at 1 µM; hit rate 81% among 5,600; AID 652141; in the data active = inhibition above about 10%
GDH-TPI DR: inhibits GDH-TPI coupling enzymes in dose response; AID 652145; hit rate 79% among 170; IC50, µM; shares compounds with FBA Mtb inh; GDH-TPI coupled enzyme assay, fluorescence, artifact counterscreen
Of the large screens only hits and unclear results are named; the others gave an inactive call (follow-up assays come after a bar, where shown). Hits are enriched below; roughly 4% of the tested compounds scored in any of these assays. Unless noted, the rule behind the calls is not given here.

Cc1cc(C=O)c(C)n1-c1ccc(N2CCCCC2)c([N+](=O)[O-])c1	none
CC(Oc1ccc(Cl)cc1)c1ccc(C#N)c(=O)[nH]1 (centres undefined)	FBA Mtb inh 34 | Mtb FBA inh conf 123 | GDH-TPI counter-2 97
CCCN(CCC)CCCNC(=O)c1cc2c(=O)[nH]c3ccccc3c2s1	FBA Mtb inh 70.1 | Mtb FBA inh conf active | GDH-TPI counter-2 194.2
CCN(CC)S(=O)(=O)c1ccc(C(=O)NC(=S)N2CCCCC2C)cc1 (centres undefined)	none (no result: Rv3671c protease, Mtb betalactam, RecA intein inh, Mtb UGM inh)
C[C@@H]1CN([C@H](C)CO)C(=O)CCCn2cc(nn2)CO[C@H]1CN(C)C(=O)Nc1cccc(Oc2ccccn2)c1	none (no result: Rv3671c protease, Mtb betalactam, RecA intein inh, Mtb UGM inh)
Cc1ccc(-c2nc3c(c(=O)[nH]c(=O)n3Cc3ccccc3)n2C)o1	FBA Mtb inh 36.2 (no result: Rv3671c protease, Mtb betalactam, RecA intein inh, Mtb UGM inh) | Mtb FBA inh conf 98.4 | GDH-TPI counter-2 114.6
CC(=O)n1cc(CO)c2ccccc21	none (no result: RecA intein inh)
CN=c1scc(C)n1/N=C/c1cc(Br)c(O)c(Br)c1	none
CC(C)(CNC(=O)c1cc(-c2ccc(Cl)s2)nc2ccccc12)N1CCOCC1	FBA Mtb inh 62.1 | Mtb FBA inh conf inactive | GDH-TPI counter-2 inactive | GDH-TPI DR 2.85
CCc1cc(=O)oc2c(C)c(OCC(=O)N3CCC[C@@H]3C(=O)O)ccc12	FBA Mtb inh 58.4 | Mtb FBA inh conf inactive | GDH-TPI counter-2 inactive | GDH-TPI DR 2.97
Cc1ccc(C(=O)NNc2c3ccccc3nc3ccccc23)cc1	FBA Mtb inh 36 | Mtb FBA inh conf 97 | GDH-TPI counter-2 103
Cc1ccc2[nH]c3c(=O)n(Cc4ccco4)cnc3c2c1	none
CCOC(=O)c1sc(-c2ccc(OC)cc2)cc1NC(C)=O	FBA Mtb inh 78.7 (no result: Rv3671c protease, Mtb betalactam, Mtb UGM inh) | Mtb FBA inh conf 152.8 | GDH-TPI counter-2 134.4
N#Cc1nc(-c2ccco2)oc1NCCCn1ccnc1	FBA Mtb inh 59.7 | Mtb FBA inh conf 121.1 | GDH-TPI counter-2 93.1
COCCOC(=O)CSc1ncccc1-c1nc2cc(C)c(C)cc2[nH]1	FBA Mtb inh 30 | Mtb FBA inh conf 191 | GDH-TPI counter-2 156
CCOc1ccc2oc(C(=O)OC(C(=O)NC(N)=O)C(C)C)c(C)c2c1 (centres undefined)	FBA Mtb inh 39.6 | Mtb FBA inh conf active | GDH-TPI counter-2 active
CCCCN(CCCC)CCn1cnc2c([nH]c3ccc(OC)cc32)c1=O	none
NC(=NCCc1ccc(Cl)cc1)NS(=O)(=O)c1ccccc1	none
O=[N+]([O-])c1ccccc1Nc1cccc(F)c1	none (no result: Rv3671c protease, Mtb betalactam, RecA intein inh, Mtb UGM inh)
O=C(N/N=C/c1ccc(N2CCOCC2)cc1)c1ccncc1	none (no result: RecA intein inh)
Cc1ccn2cc(CCNC(=O)C3CC=CCC3C(=O)O)nc2c1 (centres undefined)	FBA Mtb inh 31.3 (no result: RecA intein inh) | Mtb FBA inh conf active | GDH-TPI counter-2 active
Cc1ccn2cc(CCNC(=O)CC(C)(C)C)nc2c1	FBA Mtb inh 26.9 | Mtb FBA inh conf 45.3 | GDH-TPI counter-2 29.1
CCOc1ccc2c(=O)c(Oc3ccccc3OCC)coc2c1	none
O=C1c2ccccc2NC(c2cccc(O)c2)N1c1ccccc1 (centres undefined)	FBA Mtb inh 42.4 | Mtb FBA inh conf 128.7 | GDH-TPI counter-2 107.3
CCOc1ccc2oc(C(=O)O)c(C)c2c1	none
FC(F)(F)c1cccc(Nc2cc(-c3ccccc3)nc3ncnn23)c1	none
CCN(CC)CC(=O)Nc1ccc(-c2nc3cc(NC(=O)CN(CC)CC)ccc3o2)cc1	FBA Mtb inh 88.4 | Mtb FBA inh conf active | GDH-TPI counter-2 150.1
CCOC(=O)Nc1ccc(Oc2ccccc2)cc1	none
Cc1cccc(C(=O)Nc2nnc(S(=O)(=O)N(C)Cc3ccco3)s2)c1	Mtb betalactam inconclusive
CC(C)(CO)NC(=O)C12CC3CC(CC(Br)(C3)C1)C2	none
O=c1cc(-c2ccccc2)[nH]c2nc3ccccc3n12	FBA Mtb inh 51, Mtb betalactam inconclusive | Mtb FBA inh conf active | GDH-TPI counter-2 active
CCO[C@@H]1c2c(ccc3ccc(=O)oc23)OC(C)(C)[C@H]1O	FBA Mtb inh 55.6 (no result: RecA intein inh) | Mtb FBA inh conf inactive | GDH-TPI counter-2 inactive | GDH-TPI DR 2.89
O=C(O)CC/C(=N/NC(=O)c1cn(-c2ccccc2)nc1-c1ccccc1)C(=O)O	FBA Mtb inh 31.1 | Mtb FBA inh conf 65.8 | GDH-TPI counter-2 63.5
O=C(/C=C/c1ccccc1)NNC(=O)c1cccs1	none
N#C/C(=C(/O)COc1ccccc1)c1nc2ccccc2s1	none
C=CCNC(=O)c1c(N)n(CCN2CCOCC2)c2nc3ccccc3nc12	FBA Mtb inh 51 | Mtb FBA inh conf 38 | GDH-TPI counter-2 27
O=C(NC(=S)NCc1cccnc1)c1cc(Br)ccc1Cl	none
CCOC(=O)c1c(-c2ccccc2)cn2c(C)cc(C)nc12	FBA Mtb inh 29.7 | Mtb FBA inh conf 89.6 | GDH-TPI counter-2 56.4
N/C(=N/OC(=O)c1ccccc1Cl)c1ncc([N+](=O)[O-])s1	none
COc1ccc2[nH]c(C)cc(=O)c2c1	none
Cc1cc2nc(-c3cccnc3SCC(=O)NCc3ccco3)[nH]c2cc1C	FBA Mtb inh 40 | Mtb FBA inh conf inactive | GDH-TPI counter-2 inactive
CSc1ccc(/C=C/C(=O)OCC(=O)NC(C)C)cc1	FBA Mtb inh 57.9 | Mtb FBA inh conf 98.2 | GDH-TPI counter-2 93.2
CC(C)=CC1C(C(=O)NCCc2ccccc2)C1(C)C (centres undefined)	none
CCCc1cc(=O)oc2cc(C)cc(OC(C)C(=O)NCc3ccccn3)c12 (centres undefined)	FBA Mtb inh 65 | Mtb FBA inh conf active | GDH-TPI counter-2 active
CCOC(=O)c1c(NC(=O)COC(=O)c2nccnc2N)sc(C(=O)N(C)C)c1C	FBA Mtb inh 48 | Mtb FBA inh conf active | GDH-TPI counter-2 active
Cc1c(CC(=O)O)c(=O)oc2c(C)c(OCc3ccccc3)ccc12	none (no result: Rv3671c protease)
COc1ccc(NC(=O)C(Cl)=C(Cl)Cl)cn1	none (no result: Rv3671c protease, Mtb betalactam, Mtb UGM inh)
